Targets with a hit are over-represented here; the source holds about 7,900 in all. About 0.6% of all pairs of compound and target were hits.
Key:
Experiment in all cases: log2 fold change, soluble protein after heating vs DMSO (PISA); higher = thermal stabilisation; K562 cells, 10 uM, 30 min; active = over 0.2 and 3.5 SD of the protein, either way, in both replicates (recomputed)
[1] = compound: NC(=O)Nc1cc(-c2cccc(F)c2)sc1C(=O)N[C@H]1CCCNC1
In short: (§1)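 Aliquots of K562 cells (2×10^6 cells/mL) treated with 10 μM compound for 30 min were heated for 3 min over 48°C-58°C. After pooling and extraction in PBS with 0.5% NP-40 at 4°C, soluble protein from a 21,000xg, 90 min spin was quantified by TMTpro 16plex LC-MS/MS with channel sums equalised. Thermal stability is expressed against control samples, from duplicates, as a log2 fold change.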

[2] = compound: NC(=O)c1cnc(N[C@@H]2CCCC[C@@H]2N)nc1Nc1cccc(-n2nccn2)c1
In short: as §1

[3] = compound: NC1(c2ccc(-c3nc4ccn5c(=O)[nH]nc5c4cc3-c3ccccc3)cc2)CCC1
In short: as §1

[4] = compound: NCC(=O)Nc1ccc(-n2nc(C(F)(F)F)cc2-c2ccc3c(ccc4ccccc43)c2)cc1
In short: as §1

entinostat = compound: Nc1ccccc1NC(=O)c1ccc(CNC(=O)OCc2cccnc2)cc1 [entinostat]
In short: as §1

vorinostat = compound: O=C(CCCCCCC(=O)Nc1ccccc1)NO [vorinostat]
In short: as §1

citarinostat = compound: O=C(CCCCCCNC(=O)c1cnc(N(c2ccccc2)c2ccccc2Cl)nc1)NO [citarinostat]
In short: as §1

silmitasertib = compound: O=C(O)c1ccc2c(c1)nc(Nc1cccc(Cl)c1)c1ccncc12 [silmitasertib]
In short: as §1

[5] = compound: O=C1NC(=O)C(c2cnc3ccccn23)=C1c1cn2c3c(cc(F)cc13)CN(C(=O)N1CCCCC1)CC2
In short: as §1

[6] = compound: c1cc(OCCN2CCCCC2)cc(-c2n[nH]c3ccc(-c4nnc[nH]4)cc23)c1
In short: as §1

Measured: log2 fold change

TIMM29 (UniProt Q9BSF4)
inactive: [1] -0.16 | [2] -0.024 | [3] -0.069 | [4] -0.011 | entinostat -0.04 | vorinostat -0.093 | citarinostat -0.016 | silmitasertib 0.006 | [5] -0.08 | [6] -0.004

TAF9 (UniProt Q16594)
Sequence of UniProt Q16594 (Q16594 whole entry, looked up): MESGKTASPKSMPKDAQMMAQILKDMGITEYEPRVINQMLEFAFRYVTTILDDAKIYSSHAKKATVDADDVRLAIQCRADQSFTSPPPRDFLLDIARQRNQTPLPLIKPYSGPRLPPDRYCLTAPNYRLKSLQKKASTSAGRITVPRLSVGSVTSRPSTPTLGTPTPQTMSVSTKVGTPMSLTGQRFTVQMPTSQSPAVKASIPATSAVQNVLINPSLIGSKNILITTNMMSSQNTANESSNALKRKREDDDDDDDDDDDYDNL
inactive: [1] -0.352 | [2] -0.026 | [3] 0.037 | [4] 0 | vorinostat 0.002 | citarinostat -0.043 | silmitasertib -0.039 | [5] -0.022 | [6] 0.055
active: entinostat -0.567

SLC30A10 (UniProt Q6XR72)
active: [6] -0.432
inactive: [1] -0.035 | [2] 0.088 | [3] 0.084 | [4] 0.133 | entinostat -0.003 | vorinostat -0.215 | citarinostat -0.008 | silmitasertib -0.05 | [5] -0.005

TAOK1 (UniProt Q7L7X3)
inactive: [1] -0.043 | [2] -0.04 | [3] -0.063 | [4] -0.068 | entinostat -0.01 | vorinostat 0.048 | citarinostat 0 | silmitasertib -0.003 | [5] -0.038 | [6] -0.194

STK38L (UniProt Q9Y2H1)
Sequence of UniProt Q9Y2H1 (Q9Y2H1 whole entry, looked up): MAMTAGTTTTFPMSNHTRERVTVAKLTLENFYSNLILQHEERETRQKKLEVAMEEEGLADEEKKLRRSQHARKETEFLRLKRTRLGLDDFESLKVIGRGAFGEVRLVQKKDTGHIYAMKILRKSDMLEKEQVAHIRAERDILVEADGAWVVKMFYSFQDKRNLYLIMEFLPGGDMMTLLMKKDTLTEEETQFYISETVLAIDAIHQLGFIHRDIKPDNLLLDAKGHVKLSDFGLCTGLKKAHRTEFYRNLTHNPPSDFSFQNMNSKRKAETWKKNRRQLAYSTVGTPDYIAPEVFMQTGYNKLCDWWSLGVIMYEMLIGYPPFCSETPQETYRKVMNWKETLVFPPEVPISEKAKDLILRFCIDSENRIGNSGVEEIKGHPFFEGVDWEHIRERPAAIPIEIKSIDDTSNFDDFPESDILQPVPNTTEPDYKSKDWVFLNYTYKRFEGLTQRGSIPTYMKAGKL
inactive: [1] -0.046 | [2] -0.015 | [3] -0.117 | [4] 0.078 | entinostat 0.109 | vorinostat 0.02 | citarinostat 0.036 | silmitasertib 0.101 | [5] -0.078 | [6] 0.05

SPTBN4 (UniProt Q9H254)
Sequence of UniProt Q9H254 (Q9H254 whole entry, looked up): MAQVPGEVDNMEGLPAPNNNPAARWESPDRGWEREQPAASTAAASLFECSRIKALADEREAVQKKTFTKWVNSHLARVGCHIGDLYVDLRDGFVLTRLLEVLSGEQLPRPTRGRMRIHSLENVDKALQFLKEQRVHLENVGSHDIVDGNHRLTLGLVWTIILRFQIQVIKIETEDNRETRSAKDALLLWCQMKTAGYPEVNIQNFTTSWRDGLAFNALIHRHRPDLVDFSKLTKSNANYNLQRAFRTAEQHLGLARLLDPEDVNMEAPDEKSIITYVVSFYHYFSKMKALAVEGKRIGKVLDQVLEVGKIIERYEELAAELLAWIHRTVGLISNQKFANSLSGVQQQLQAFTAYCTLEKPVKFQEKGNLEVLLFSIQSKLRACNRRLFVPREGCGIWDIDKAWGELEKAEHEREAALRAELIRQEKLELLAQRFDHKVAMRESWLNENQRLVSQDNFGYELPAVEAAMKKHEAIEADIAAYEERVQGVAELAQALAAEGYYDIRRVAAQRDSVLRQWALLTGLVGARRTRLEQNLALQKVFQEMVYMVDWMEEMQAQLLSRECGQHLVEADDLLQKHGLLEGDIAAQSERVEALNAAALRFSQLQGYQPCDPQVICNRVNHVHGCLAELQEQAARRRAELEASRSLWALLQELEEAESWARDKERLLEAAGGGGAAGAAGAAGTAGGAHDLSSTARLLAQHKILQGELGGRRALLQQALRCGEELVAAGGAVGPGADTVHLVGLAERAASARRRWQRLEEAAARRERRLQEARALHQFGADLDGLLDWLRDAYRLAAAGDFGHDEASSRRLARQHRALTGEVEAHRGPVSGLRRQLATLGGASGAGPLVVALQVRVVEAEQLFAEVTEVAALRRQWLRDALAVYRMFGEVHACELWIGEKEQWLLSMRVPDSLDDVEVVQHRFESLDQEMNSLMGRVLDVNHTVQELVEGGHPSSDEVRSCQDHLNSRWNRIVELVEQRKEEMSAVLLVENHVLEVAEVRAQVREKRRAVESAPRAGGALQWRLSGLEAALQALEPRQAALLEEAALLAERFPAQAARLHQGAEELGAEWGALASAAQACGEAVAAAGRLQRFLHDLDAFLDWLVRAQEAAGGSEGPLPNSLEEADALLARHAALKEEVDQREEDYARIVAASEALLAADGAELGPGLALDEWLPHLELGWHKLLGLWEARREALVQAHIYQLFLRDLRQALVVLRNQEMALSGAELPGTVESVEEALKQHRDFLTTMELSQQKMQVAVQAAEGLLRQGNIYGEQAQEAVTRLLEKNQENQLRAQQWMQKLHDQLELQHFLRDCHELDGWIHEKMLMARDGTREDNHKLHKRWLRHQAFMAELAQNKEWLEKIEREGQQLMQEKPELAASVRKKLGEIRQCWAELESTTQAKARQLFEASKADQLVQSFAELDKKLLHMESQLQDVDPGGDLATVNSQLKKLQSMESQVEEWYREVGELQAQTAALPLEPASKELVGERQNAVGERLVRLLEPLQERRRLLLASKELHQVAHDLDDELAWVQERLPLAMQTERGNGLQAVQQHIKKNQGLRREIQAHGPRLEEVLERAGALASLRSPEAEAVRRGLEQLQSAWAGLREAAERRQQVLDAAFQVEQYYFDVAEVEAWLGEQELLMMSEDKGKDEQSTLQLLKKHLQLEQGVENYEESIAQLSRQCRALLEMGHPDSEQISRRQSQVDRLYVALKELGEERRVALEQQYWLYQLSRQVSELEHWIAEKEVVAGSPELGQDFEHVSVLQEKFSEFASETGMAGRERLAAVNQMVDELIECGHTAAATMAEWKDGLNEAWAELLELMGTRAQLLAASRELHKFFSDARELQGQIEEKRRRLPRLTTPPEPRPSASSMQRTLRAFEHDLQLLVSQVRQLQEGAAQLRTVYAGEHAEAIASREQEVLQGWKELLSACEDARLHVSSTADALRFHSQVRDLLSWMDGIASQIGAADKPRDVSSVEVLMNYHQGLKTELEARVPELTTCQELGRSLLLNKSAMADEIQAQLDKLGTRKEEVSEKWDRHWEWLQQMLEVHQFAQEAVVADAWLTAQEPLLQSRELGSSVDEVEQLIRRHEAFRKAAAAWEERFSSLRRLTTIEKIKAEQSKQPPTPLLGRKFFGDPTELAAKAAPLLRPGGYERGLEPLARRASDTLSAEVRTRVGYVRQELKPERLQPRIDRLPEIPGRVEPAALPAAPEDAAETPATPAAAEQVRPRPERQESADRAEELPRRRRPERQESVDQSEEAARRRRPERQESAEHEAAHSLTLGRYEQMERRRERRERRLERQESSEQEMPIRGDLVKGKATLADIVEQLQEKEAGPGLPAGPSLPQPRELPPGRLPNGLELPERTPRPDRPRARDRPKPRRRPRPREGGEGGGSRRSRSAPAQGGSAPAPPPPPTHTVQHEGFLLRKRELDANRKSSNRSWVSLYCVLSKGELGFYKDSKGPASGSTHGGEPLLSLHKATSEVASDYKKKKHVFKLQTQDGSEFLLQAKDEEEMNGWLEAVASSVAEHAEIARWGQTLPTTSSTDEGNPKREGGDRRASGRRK
inactive: [1] 0 | [2] -0.09 | [3] -0.095 | [4] 0.033 | entinostat 0.014 | vorinostat 0.026 | citarinostat 0.05 | silmitasertib 0.062 | [5] 0.129 | [6] -0.013

SLC4A2 (UniProt P04920)
inactive: [1] -0.048 | [2] -0.055 | [4] -0.123 | entinostat 0.028 | vorinostat 0.023 | citarinostat -0.072 | silmitasertib 0.019 | [5] 0.016 | [6] -0.084
active: [3] -0.204

SNX2 (UniProt O60749)
inactive: [1] -0.001 | [2] -0.204 | [3] -0.146 | [4] 0 | entinostat 0.092 | vorinostat 0.093 | citarinostat 0.062 | silmitasertib -0.068 | [5] -0.044 | [6] -0.082

SPPL2B (UniProt Q8TCT7)
Sequence of UniProt Q8TCT7 (Q8TCT7 whole entry, looked up): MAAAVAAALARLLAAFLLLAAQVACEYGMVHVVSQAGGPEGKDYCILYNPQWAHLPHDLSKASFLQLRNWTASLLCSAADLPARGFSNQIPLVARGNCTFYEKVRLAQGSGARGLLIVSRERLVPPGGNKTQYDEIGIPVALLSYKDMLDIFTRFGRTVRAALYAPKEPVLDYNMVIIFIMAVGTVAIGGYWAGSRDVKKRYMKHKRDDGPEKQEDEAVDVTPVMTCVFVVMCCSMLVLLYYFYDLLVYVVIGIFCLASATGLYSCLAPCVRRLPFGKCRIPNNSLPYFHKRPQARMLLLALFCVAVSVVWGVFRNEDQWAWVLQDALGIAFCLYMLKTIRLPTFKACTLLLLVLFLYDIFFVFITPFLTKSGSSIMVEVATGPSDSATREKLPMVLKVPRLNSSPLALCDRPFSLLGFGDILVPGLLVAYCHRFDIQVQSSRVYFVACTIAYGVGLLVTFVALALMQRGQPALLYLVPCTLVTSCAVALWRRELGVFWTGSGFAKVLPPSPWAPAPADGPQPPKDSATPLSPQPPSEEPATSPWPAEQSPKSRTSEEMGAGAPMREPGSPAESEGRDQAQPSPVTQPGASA
inactive: [1] 0.06 | [2] 0.009 | [3] -0.031 | [4] -0.016 | entinostat -0.052 | vorinostat -0.013 | citarinostat 0.05 | silmitasertib -0.037 | [5] 0.029 | [6] -0.025

TBC1D20 isoform 3 (UniProt Q96BZ9)
inactive: [1] -0.062 | [2] 0.052 | [3] 0.027 | [4] -0.08 | entinostat 0.026 | vorinostat 0.033 | citarinostat 0.293 | silmitasertib 0.03 | [5] -0.007 | [6] 0.03

SRSF10 (UniProt O75494)
inactive: [1] 0.059 | [2] -0.096 | [3] 0.444 | [4] 0.063 | entinostat -0.047 | vorinostat 0.048 | citarinostat -0.153 | silmitasertib 0.103 | [5] 0.304 | [6] -0.152

TAOK3 (UniProt Q9H2K8)
Sequence of UniProt Q9H2K8 (Q9H2K8 whole entry, looked up): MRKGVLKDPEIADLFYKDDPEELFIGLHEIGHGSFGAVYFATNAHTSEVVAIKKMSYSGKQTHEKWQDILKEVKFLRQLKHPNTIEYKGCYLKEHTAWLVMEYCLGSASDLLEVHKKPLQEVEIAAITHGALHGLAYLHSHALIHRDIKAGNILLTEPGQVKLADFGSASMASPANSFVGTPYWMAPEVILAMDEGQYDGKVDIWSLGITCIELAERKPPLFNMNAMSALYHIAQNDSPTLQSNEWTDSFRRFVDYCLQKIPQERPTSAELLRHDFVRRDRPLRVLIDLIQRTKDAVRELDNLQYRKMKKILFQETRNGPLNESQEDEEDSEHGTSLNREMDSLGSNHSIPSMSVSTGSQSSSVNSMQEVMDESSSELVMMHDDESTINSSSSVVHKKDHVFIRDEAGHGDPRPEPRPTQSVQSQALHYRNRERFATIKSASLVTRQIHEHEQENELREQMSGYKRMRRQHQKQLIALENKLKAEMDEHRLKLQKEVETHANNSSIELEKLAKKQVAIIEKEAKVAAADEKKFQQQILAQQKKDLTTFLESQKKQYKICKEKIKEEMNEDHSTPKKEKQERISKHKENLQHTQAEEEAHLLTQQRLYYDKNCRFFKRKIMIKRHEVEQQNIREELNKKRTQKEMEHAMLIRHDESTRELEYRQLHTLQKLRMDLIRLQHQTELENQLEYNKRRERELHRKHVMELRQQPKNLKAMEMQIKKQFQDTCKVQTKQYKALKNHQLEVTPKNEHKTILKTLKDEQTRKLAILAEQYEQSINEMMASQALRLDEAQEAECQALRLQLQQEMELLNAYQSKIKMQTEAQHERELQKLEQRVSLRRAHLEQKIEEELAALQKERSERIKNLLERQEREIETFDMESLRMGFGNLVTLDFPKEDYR
inactive: [1] -0.013 | [2] -0.149 | [3] -0.048 | [4] 0 | entinostat 0.034 | vorinostat 0.036 | citarinostat 0.106 | silmitasertib 0 | [5] 0.021 | [6] -0.203

SNX1 (UniProt Q13596)
active: [2] -0.375 | [3] -0.336
inactive: [1] -0.01 | [4] 0.011 | entinostat 0.121 | vorinostat 0.147 | citarinostat 0.054 | silmitasertib -0.062 | [5] -0.04 | [6] -0.094

SSR4 (UniProt P51571)
Sequence of UniProt P51571 (P51571 whole entry, looked up): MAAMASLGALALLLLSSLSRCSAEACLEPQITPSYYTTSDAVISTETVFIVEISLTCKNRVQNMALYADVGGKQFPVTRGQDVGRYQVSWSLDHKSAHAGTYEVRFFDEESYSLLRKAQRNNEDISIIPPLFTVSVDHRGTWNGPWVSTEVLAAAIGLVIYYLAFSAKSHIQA
inactive: [1] 0.032 | [2] -0.013 | [3] -0.011 | [4] 0.023 | entinostat -0.011 | vorinostat 0 | citarinostat 0.019 | silmitasertib -0.029 | [5] 0.004 | [6] -0.056

SYNE1 (UniProt Q8NF91)
inactive: [1] -0.006 | [2] -0.031 | [3] -0.008 | [4] 0.04 | entinostat -0.027 | vorinostat 0.114 | citarinostat 0.106 | silmitasertib -0.03 | [5] -0.244 | [6] 0.006

SMC5 (UniProt Q8IY18)
inactive: [1] 0.057 | [2] -0.034 | [3] -0.083 | [4] -0.051 | entinostat -0.033 | vorinostat 0.017 | citarinostat -0.021 | silmitasertib 0.052 | [5] -0.1 | [6] -0.051
